Test results taken from PubChem BioAssay AID1794844 (National Center for Advancing Translational Sciences (NCATS), 2023).
In all, about 2,800 compounds went through this assay and fewer than 10 were called active. Roughly 7% stayed inconclusive and do not appear here. The call rests on the fitted dose curve; in most records, active means well fitted inhibition curve with a large enough effect; inconclusive means small, poorly fitted or top-dose-only effect; inactive means no such curve, though single readings can be large or run the other way. A selection follows.

biological target: Metallo-beta-lactamase type 2 (Klebsiella pneumoniae) (UniProt C7C422); test: qHTS to identify inhibitors of the New Delhi Metallo-beta-lactamase (NDM): Nitrocefin screen against the machine-based learning selections.; on activity, negative = inhibition: % of control where 0% means no effect; conditions: NDM-1 enzyme, nitrocefin hydrolysis, absorbance 485 nm; series mostly up to 38.4 µM; activity, negative = inhibition: at the top concentration
Sequence (C7C422 whole entry, looked up): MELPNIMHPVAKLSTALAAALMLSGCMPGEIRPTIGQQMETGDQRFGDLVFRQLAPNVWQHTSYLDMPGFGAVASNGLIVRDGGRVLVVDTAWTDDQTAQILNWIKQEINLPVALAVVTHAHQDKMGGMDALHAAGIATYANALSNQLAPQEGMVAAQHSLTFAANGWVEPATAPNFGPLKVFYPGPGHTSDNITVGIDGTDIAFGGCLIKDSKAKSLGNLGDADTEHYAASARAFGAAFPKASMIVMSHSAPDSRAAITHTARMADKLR
From the text: Assay Submitter (PI): James Inglese Ph.D., Patricia Dranchak Ph.D., Mahesh Aitha Ph.D. Assay Development and Screening Technology Laboratory (ADST) National Center for Advancing Translational Sciences (NCATS), Rockville, MD National Institute of Health (NIH), Bethesda, Maryland The metallo-beta-lactamases (MBL) are a main antibiotic resistance mechanism evolved by bacteria. There is an urgent clinical need for MBL inhibitors to mitigate this growing threat. To support a machine-based learning study, qHTS has been used to experimentally test inhibitors identified by prediction tools.
PROTOCOL TABLE (as described by Inglese et al., 2007) SEQUENCE No. (e.g., 1, 2, 3, etc.); […] (e.g., enzyme, Incubation, Reagent, etc.); VALUE; DESCRIPTION Primary Screen 1; NDM-1; 4 uL of 3 nM enzyme [2 nM final] in 50 mM HEPES (pH 7.0), 1 uM […], 0.01% Tween20; Use BioRaptr to dispense into two sets of Aurora black, clear bottom high base 1536-well plates 2; Compounds; 23 nL; Use Pin Tool (Wako) to transfer DMSO control and library compounds in DMSO 3; Incubate; >30 min 4a; Reagent; 2 uL of 50 uM nitrocefin [16.7 uM final] to one set of assay plates 4b; Reagent; 2 uL of 150 uM meropenem [50 uM final] to second set of assay plates 5a; Incubate; 15 min 5b; Incubate; 30 min 6a; Detector; Absorbance at 485 nm (bandwidth = 5 nm, 25 flashes/well) on Tecan Infinity 6b; Detector; Absorbance at 300 nm (bandwidth = 5 nm, 25 flashes/well) on Tecan Infinity NOTES (numbers refer to sequence above) 1; Column 1 of each plate received assay buffer without enzyme and columns 2-48 received enzyme for a final assay concentration of 2 nM. 2; Control plate contained DMSO in columns 1, 2, 3, and 4. 3; Compound interaction with enzyme. 4; Nitrocefin and meropenem substrates were prepared in the same assay buffer as step 1 for a final assay concentration of 16.7 uM and 50 uM, respectively, and added to all wells across respective sets of assay plates. 5; Default reader settings were applied for absorbance read at 485 nm (nitrocefin) or 300 nm (meropenem), bandwidth = 5 nm, 25 flashes/well. References: Inglese J, Shamu CE, Guy RK. 2007. Reporting data from high-throughput screening of small-molecule libraries. Nat Chem Biol. doi:10.1038/nchembio0807-438 Yasgar A, Shinn P, Jadhav A, Auld D, Michael S, Zheng W, Austin CP, Inglese J, Simeonov A. 2008. Compound Management for Quantitative High-Throughput Screening. J Lab Autom 13:79 - 89. doi:10.1016/j.jala.2007.12.004
Potency means the concentration at half of the fitted maximal effect.

activity, negative = inhibition, inactive:
Cc1nc(C2CCCCN2C(=O)Cc2ccccc2)n[nH]1 (stereo unspecified) 8.61%
CCCNC(=O)NC[C@H]1O[C@@H]2C[C@@H](CC(=O)N3CCC(F)(F)C3)O[C@@H]2[C@@H]1O 3.53% [at 57.5 µM]
Cc1ccc(C(=O)NC2CCN(c3ccc(F)cc3)C2=O)s1 (stereo unspecified) -2.33%
CCNC(=O)O[C@@H]1CO[C@H]2[C@@H]1OC[C@@H]2NC(=S)Nc1ccc(N(C)C)cc1 0.306% [at 57.5 µM]
Cc1cccc(Cl)c1NC(=O)N1CCC2(CC1)C(C(=O)O)CC(=O)N2C (stereo unspecified) 6.76%
CNC(=O)[C@H]1C[C@H](Oc2cccnc2)CN1S(=O)(=O)c1ccc(OC)cc1 1.27%
N[C@@H](Cc1cnc[nH]1)C(=O)NCc1cccnc1Oc1ccc(F)cc1F -1.51%
OC(c1cccc(C(F)(F)F)c1)c1nc(Nc2ccc(F)cc2)n[nH]1 (stereo unspecified) 3.6% [at 57.5 µM]
COc1cccc(Nc2cc3c(cn2)CN(Cc2cccnc2)CCN3)c1 6.77% [at 57.5 µM]
Cc1ccc2nc(C3CCCN(Cc4ccccc4)C3)[nH]c(=O)c2c1 (stereo unspecified) 0.6% [at 57.5 µM]
CC[C@H]1CN(C(=O)NC(C)C)CC[C@H]1CC(=O)N(C)CCC#N -12.7% [at 57.5 µM]
COCCNC(=O)C[C@@H]1O[C@H](CNC(=O)c2cccc(F)c2)[C@@H](O)[C@H]1O -2.43% [at 57.5 µM]
N#Cc1cccc(CN2CCOC[C@H]2c2ncc(-c3ccc(C(F)(F)F)cc3)[nH]2)c1 3.87% [at 57.5 µM]
CC(C)(C)CC(=O)N1CC[C@H]2CC(=O)N(Cc3cccnc3)CC[C@H]2C1 2.57% [at 57.5 µM]
CNC(=O)C1(N2CCC[C@H]2C(=O)N2CCCC2)COC1 11.1% [at 76.7 µM]
O=C(c1ccccc1Cl)N1CCCC(c2nn(-c3ccccc3)c(=O)[nH]2)C1 (stereo unspecified) -3.71%
O=C(NCc1cc2n(n1)CCN(C1CCCCC1)C2)c1cnn2ccccc12 -7.31%
CCCN(CC1CCOC1)C(=O)Nc1cccc(F)c1C (stereo unspecified) 1.38%
CC(C)C[C@@H]1N[C@H](C(=O)NCc2cccs2)Cc2c[nH]c3cccc1c23 -5.41% [at 57.5 µM]
O=C(O)c1cccc(-c2n[nH]c3c2CC(=O)N(c2ccccc2)C3)c1 -14.2% [at 57.5 µM]
O=C1C(c2ccccc2)CC2(CCN(c3cnccn3)CC2)CN1C1CC1 (stereo unspecified) 0.213%
COc1nc(C)c(C(=O)N2CCC(c3[nH]ncc3-c3ccccc3)CC2)s1 0.575%
CCCS(=O)(=O)N1CCC(Cc2nc(-c3cccnc3)n[nH]2)C1 (stereo unspecified) -6.34%
Cc1[nH]c2ccc(C(=O)N3CC[C@@](C)(O)[C@@H](O)C3)cc2c1C -0.0594%
CS(=O)(=O)N1CC(C(=O)Nc2ccc(N3CCOCC3)cc2)C2(CCCCC2)C1 (stereo unspecified) -0.109%
CSc1ncccc1C(=O)NC1CCCN(CCCc2ccccc2)C1 (stereo unspecified) 9.24%
Cc1noc2c(-c3cccnc3)cc(-c3cccs3)nc12 -1.29% [at 57.5 µM]
COc1ccc(C(=O)N2CC[C@@H](CC(=O)O)[C@@H](CCN3CCN(c4ccccn4)CC3)C2)cc1 -10.6%
O=C1CC(C(=O)O)C2(CCN(c3cc(C4CC4)ncn3)CC2)N1 (stereo unspecified) -1.94%
CC(=O)N1CCN(c2cc(-c3noc([C@@H]4CCCN4Cc4ccccc4C)n3)ccn2)CC1 -0.621%
COC(=O)c1ccccc1NC(=O)Cn1cccc1-c1nc(-c2ccccc2)no1 11.4%
CN1CCOc2c(C(=O)NCc3cccnc3)cc(-c3ccccc3O)cc21 0.182% [at 57.5 µM]
c1cncc(CNc2cc(-c3cnc4ccccc4n3)c3cc[nH]c3n2)c1 11.1%
CC(C)NC(=O)N1CCN(C(=O)N2CCOCC2)[C@@H](C(=O)N[C@H](Cc2c[nH]c3ccccc23)C(N)=O)C1 -10.8%
O=C(C1CC1)N1CCC2(CC1)CCN(CCc1ccccc1)c1ccccc1O2 49.1%
Cc1cccc(C)c1-c1nc(C(=O)NCCc2ccc(Cl)cc2)n2ccccc12 2.12%
CC(=O)N1CC[C@H](c2nc3cc(C)ccc3o2)C1 -5.97% [at 76.7 µM]
Cn1ccc2c(C(=O)N[C@H](c3cccs3)C3CC(O)C3)cccc21 (stereo partly specified) -3.78%
CC(C)C(=O)N[C@H]1[C@H](O)[C@H](O)C[C@@H]1c1cccnc1 2.09% [at 76.7 µM]
Cc1noc2c(-c3cccc(O)c3)cc(-c3cccs3)nc12 1.99% [at 57.5 µM]
CN(C)c1ccc(-c2nnnn2[C@H]2CO[C@H]3[C@@H]2OC[C@@H]3NS(=O)(=O)c2ccc3ccccc3c2)cc1 -2.44%
COCCO[C@H]1C(=O)N(C2CCN(C(=O)c3cnccn3)CC2)[C@H]1c1ccncc1 5.4%
O=C(c1cccnc1)N1CC[C@H](c2nnc(Cc3ccccc3)o2)C1 -2.68% [at 57.5 µM]
COc1ccccc1C(O)c1nc(Nc2ccc(Cl)cc2)n[nH]1 (stereo unspecified) 3.08% [at 57.5 µM]
Cc1ccc(NC(=O)N[C@@H]2C=C(C(=O)N[C@H](CC(C)C)C(N)=O)C[C@@H](O)[C@@H]2O)cc1 2.2% [at 57.5 µM]
O=C(Cc1ccccc1C(F)(F)F)N1CCC2(CC1)[C@H](O)C[C@@H]2O -5.52%
Nc1ccc(-c2ccc(OCCn3ccnc3)cc2)cn1 -4.87%
Nc1n[nH]c(CNc2cc(-c3ccc(F)cc3)nc3ccnn23)n1 8.01%
COCCNS(=O)(=O)c1cc(C(=O)O)cc(-c2ccc(OC)c(F)c2)c1 -0.8%
O=C(Nc1ccc([C@H]2OCC(=O)N(C3CCOCC3)[C@@H]2CO)cc1)c1cnccn1 317% [at 57.5 µM]
CCc1ncc(C(=O)N2CCN(c3ccc(Cl)c(Cl)c3)CC2)cn1 -4.54%
N#Cc1cccc(CN2CCOC[C@H]2c2ncc(-c3ccccc3)[nH]2)c1 1.13% [at 57.5 µM]
O=C(Nc1cccc(C(F)(F)F)c1)N[C@H]1CO[C@H]2[C@@H]1OC[C@@H]2Nc1nccc(-c2ccc(-c3ccccc3)cc2)n1 3.13%
O=C(Cc1ccccc1)Nc1ccnn1C1CCN(Cc2ccc3cccc(F)c3n2)CC1 -1.06%
Cc1cc(Cn2cc3c4c(cccc42)[C@H](CC(C)C)N[C@H](C(=O)N2CCN(C)CC2)C3)no1 -2.8%
O=c1[nH]nc(CNCC2(O)CCCNC2)c2ccccc12 (stereo unspecified) -13.4%
Fc1ccc2nc([C@H]3CCN(C4CCC4)C3)[nH]c2c1 14% [at 76.7 µM]
CC(=O)N1CCN(C(=O)C[C@@H]2c3nc(NC(=O)C4CCCCC4)sc3C[C@@H]3[C@](C)(CO)[C@H](O)CC[C@]32C)CC1 1.19%

Potency, active:
O=C(O)CN1CCC[C@]2(C(=O)O)CN(Cc3cccc(O)c3)CC[C@@H]12 3.35 µM
Cc1nc2c(C(=O)N3CCC(c4cc(CC(=O)O)[nH]n4)CC3)cccc2[nH]1 8.42 µM
Clc1cccc(-c2cnc([C@@H]3COCCN3Cc3cnc[nH]3)[nH]2)c1 13.7 µM
